Test results taken from PubChem BioAssay (NCI).
Compounds without any hit were thinned out: in the full panel of roughly 83,000, 20% have a hit.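 The endpoint reported here, percent growth, reads 100 for growth as untreated, 0 for no net growth and -100 for all cells dead.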 Unmarked numbers belong to inactive results. The source made the active and inactive calls. The calls were made as follows: active = growth percent below 10; inactive = the rest.

Legend:
Assay in all cases: NCI-60 one-dose screen, 48 h (100 = growth as untreated, 0 = no growth, -100 = all killed)
Conditions in all cases: 10 µM unless noted
HCT-15 colon = tested on: HCT-15 colon
HT29 colon = tested on: HT29 colon
SNB-75 CNS = tested on: SNB-75 CNS
SNB-19 CNS = tested on: SNB-19 CNS
U251 CNS = tested on: U251 CNS
PC-3 prostate = tested on: PC-3 prostate
SK-MEL-5 melanoma = tested on: SK-MEL-5 melanoma
UACC-62 melanoma = tested on: UACC-62 melanoma
LOX IMVI melanoma = tested on: LOX IMVI melanoma
SK-MEL-28 melanoma = tested on: SK-MEL-28 melanoma
SK-MEL-2 melanoma = tested on: SK-MEL-2 melanoma
EKVX NSCLC = tested on: EKVX NSCLC
SN12C renal = tested on: SN12C renal
UO-31 renal = tested on: UO-31 renal
TK-10 renal = tested on: TK-10 renal
ACHN renal = tested on: ACHN renal
CAKI-1 renal = tested on: CAKI-1 renal
A498 renal = tested on: A498 renal
CCRF-CEM leukemia = tested on: CCRF-CEM leukemia
MOLT-4 leukemia = tested on: MOLT-4 leukemia

| SMILES | growth (HCT-15 colon) | growth (HT29 colon) | growth (SNB-75 CNS) | growth (SNB-19 CNS) | growth (U251 CNS) | growth (PC-3 prostate) | growth (SK-MEL-5 melanoma) | growth (UACC-62 melanoma) | growth (LOX IMVI melanoma) | growth (SK-MEL-28 melanoma) | growth (SK-MEL-2 melanoma) | growth (EKVX NSCLC) | growth (SN12C renal) | growth (UO-31 renal) | growth (TK-10 renal) | growth (ACHN renal) | growth (CAKI-1 renal) | growth (A498 renal) | growth (CCRF-CEM leukemia) | growth (MOLT-4 leukemia) |
| --- | --- | --- | --- | --- | --- | --- | --- | --- | --- | --- | --- | --- | --- | --- | --- | --- | --- | --- | --- | --- |
| CN1CCC2(CC1)N=C(SCC(=O)Nc1cnc3ccccc3c1)C(c1ccc(Br)cc1)=N2 | 12% | -67.1% (active) | 25.4% | 40.7% | -24.7% (active) | 21.3% | -96.2% (active) | -78.9% (active) | -78.5% (active) | -70.1% (active) | -31.2% (active) | 37.9% | 31.1% | -12.5% (active) | 30.1% | 5.39% (active) | 8.73% (active) | 44.6% | 4.53% (active) | 1.51% (active) |
| Nc1nc(N)c2cc(NCc3ccc(Cl)c(Cl)c3)ccc2n1 | -80% (active) | -76.3% (active) | -97.1% (active) | -85.6% (active) | -94.5% (active) | -88.7% (active) | -97.5% (active) | -84% (active) | -80.4% (active) | -94.1% (active) | -79.2% (active) | -78.8% (active) | -79.5% (active) | -75.4% (active) | -93.8% (active) | -94.8% (active) | -68.4% (active) | 34.2% | -49.2% (active) | -55.6% (active) |
| C(=Nc1ccc(-c2ccc(N=Cc3ccccc3)cc2)cc1)c1ccccc1 | 106% | 93.9% | 83.4% | 107% | 98.3% | 80.3% | 105% | 93.7% | 105% | 99.9% | 109% | 105% | 93.3% | 66.6% | 110% | 101% | 94.3% | 97.9% | 88.3% | 83% |
| Clc1ccc(-c2nc(-c3cccs3)no2)cc1 | 106% | 96% | 88.6% | 105% | 84.6% | 84.4% | 87.9% | 88.1% | 94.7% | 112% | 103% | 85.4% | 100% | 71.3% | 74.6% | 101% | 99.5% | 108% | 91.9% | 96.3% |
| COc1ccc2[nH]cc(C3(c4c[nH]c5ccc(OC)cc45)C(=O)Nc4ccc(Cl)cc43)c2c1 | 69.1% | 44.9% | 39.7% | 82.3% | 72.2% | 15% | 89.2% | 73% | 45% | 95.3% | 90.7% | 43.5% | 91.8% | 46.3% | 107% | 76% | 62.2% | 73.8% | 15.8% | 5.75% (active) |
| CC(C)[C@@]12C[C@@H](OC(=O)[C@H]3CO3)[C@@](C)(O1)[C@@H]1CC[C@@H](C)[C@H]1[C@@H]2OC(=O)/C=C/c1ccccc1 | 55.5% | 84.3% | 71.4% | 86.6% | 67.8% | 60.7% | 93.4% | 70.1% | 70.9% | 106% | 82.4% | 71.9% | 52.5% | -8.95% (active) | 103% | 23.5% | 46.6% | -61.1% (active) | 81.9% | 72.8% |
| CN1C2CCC1/C(=C\c1ccc(Cl)cc1)C(=O)/C2=C/c1ccc(Cl)cc1 | 54.2% | 47.1% | 71.6% | 64.1% | 13.6% | 51.8% | 66.9% | 47.4% | 35.1% | 91.6% | 56.7% | 84.4% | 63.2% | 58.4% | 79% | 75.7% | 68% | 78.5% | 24.4% | 16.4% |
| COc1ccc(/C(C)=N/NC(=O)CSc2nc3ccccc3c(=O)n2CCc2ccc(S(N)(=O)=O)cc2)cc1 | 65.3% | -10% (active) | -26.2% (active) | 35.4% | -32.9% (active) | -12.8% (active) | -26.3% (active) | 27.3% | 28.3% | 43.1% | 6.04% (active) | 87.3% | 27.7% | 32.4% | -39.8% (active) | 34.7% | 28.9% | 5.05% (active) | 33.9% | 43% |
| CN(C)N1C(=O)c2c(Cl)c(Cl)c(Cl)c(Cl)c2C1=O | 109% | 107% | 92.7% | 108% | 102% | 99.2% | 101% | 104% | 96.8% | 112% | 105% | 124% | 103% | 95.9% | 98% | 133% | 126% | 106% | 89% | 88.3% |
| O=c1c2cc(Br)cc(Br)c2nc(-c2ccc(Cl)cc2)n1/N=C\c1ccccc1F | 88.3% | 77.3% | 13.7% | 68.8% | 55.1% | -87.1% (active) | 89.4% | 70.7% | 70.3% | 98.4% | 78.4% | 63.7% | 58.2% | 21.6% | 33.1% | 26.4% | 27% | 85.6% | 71.7% | 74% |
| CCN1C(=O)/C(=C/N2N=C(c3ccc(Cl)cc3)CC2c2ccc(OC)cc2)SC1=S (stereo not given) | 87.8% | 79.8% | 82.8% | 92.9% | 81.9% | 78.6% | 99.4% | 70.8% | 84.5% | 103% | 84.4% | 93.6% | 86.2% | 71.1% | 102% | 94.1% | 91.6% | 64.4% | 100% | 73.4% |
| O=[N+]([O-])c1ccc(SSc2ccc([N+](=O)[O-])cc2Cl)c(Cl)c1 | 105% | 98.2% | 84% | 99.5% | 89.6% | 93.2% | 95.5% | 79.7% | 77.3% | 109% | 104% | 87.9% | 93.4% | 64.7% | 105% | 97.7% | 87.7% | 22.7% | 98.9% | 78.1% |
| CN1C(=O)N(C)C2C1NN=c1s/c(=C\c3ccc(Br)cc3)c(=O)n12 (stereo not given) | 22.8% | 10.7% | 11.4% | 34.9% | 29.3% | 18.3% | 14% | 27.9% | 35.8% | 71.1% | 52.7% | 50% | 50.2% | 53.4% | 60.4% | 43.2% | 38.6% | 20.2% | 10.3% | 40.3% |
| N/C(=N\OC(=O)c1ccccc1)C(C(=O)NOC(=O)c1ccccc1)C1CCCCC1 (stereo not given) | 53.3% | 96.7% | 35.7% | 76% | -25% (active) | 54.5% | 74.3% | 56.6% | -85.2% (active) | 93.3% | 121% | 66.8% | 89.1% | -50.5% (active) | 92.6% | 25.6% | -55.3% (active) | 86.2% | 30% | 55.9% |
| COc1ccc(-c2nc3c(c(-c4ccc(Cl)cc4)nn3-c3ccccc3)c(-c3ccc(O)cc3)c2C#N)cc1 | 29.7% | 23% | 35.1% | 62.1% | 33.7% | 23.9% | 42.9% | 56.9% | 12.4% | 59.2% | 62.4% | 49.6% | -26.7% (active) | 36.8% | 93.7% | 50.7% | 40.1% | 61.4% | 12.6% | 14.4% |
| CS(=O)(=O)c1ccc(C(=O)N/N=C/c2ccccc2Cl)cc1 | 102% | 104% | 84.9% | 95.1% | 90.3% | 99% | 111% | 98.5% | 99.9% | 103% | 104% | 97% | 98.3% | 84.3% | 110% | 108% | 97.8% | 91.3% | 108% | 67.7% |
